We go through eight compounds from PubChem BioAssay (EPA / NIEHS).

Experiment [1] is described as follows: ATG_M_61_CIS: Attagene CIS-FACTORIAL HepG2 Assay for M61 Transcription Factor (Internal Marker) (AID 2282937). The note with it: HepG2 Attagene CIS-FACTORIAL M61 internal marker reporter; actives raise or lower the signal. The gist of the method: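 Cells were transfected with reporter units under cis-regulatory promoters, treated with chemicals for 24 h, then lysed for RNA. Reporter transcripts were quantified by RT-PCR and capillary electrophoresis, and activity was fitted bidirectionally against DMSO.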

Experiment [2] in a line: ATG_EGR_CIS: Attagene CIS-FACTORIAL HepG2 Assay for human Early Growth Response 1 (EGR1) (AID 2282938). The settings on record: HepG2 Attagene CIS-FACTORIAL EGR reporter mRNA; actives raise or lower the signal. The gist of the method:
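Endogenous TF activity in HepG2 liver cells was gauged through cis-promoter reporter constructs transiently transfected. After 24 h dosing, reporter mRNA was quantified by RT-PCR and capillary electrophoresis, and curves fitted in both directions versus DMSO.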

Experiment [3] can be described thus: ATG_M_19_CIS: Attagene CIS-FACTORIAL HepG2 Assay for M19 Transcription Factor (Internal Marker) (AID 2282939). The note with it: HepG2 Attagene CIS-FACTORIAL M19 internal marker reporter; actives raise or lower the signal. The gist of the method:
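Readout: fluorescent reporter-transcript fragments by capillary electrophoresis after RT-PCR. Human HepG2 liver cells carried transfected MRTU constructs reporting endogenous transcription-factor activity; exposure 24 h. Gain or loss of signal fitted relative to DMSO.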

Experiment [4] in a line: ATG_Ets_CIS: Attagene CIS-FACTORIAL HepG2 Assay for human Erythroblast Transformation Specific (ETS) (AID 2282941). The note with it: HepG2 ETS cis-reporter transcription, actives raise or lower the signal. The method, boiled down: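 RT-PCR/capillary electrophoresis fluorescence read-out of reporter mRNA; HepG2 transient multi-reporter transfection; 24 h compound exposure; gain or loss of signal fitted bidirectionally relative to DMSO.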

In experiment [5] the target is Hepatocyte nuclear factor 3-beta (Homo sapiens) (UniProt Q9Y261). The experiment can be described thus: ATG_FoxA2_CIS: Attagene CIS-FACTORIAL HepG2 Assay for human Forkhead box A2 (FOXA2) (AID 2282942). The settings on record: HepG2 cis-reporter transcription factor activity, 24 h; actives raise or lower the signal. The gist of the method:
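Endogenous transcription factor activity was read in HepG2 cells carrying transiently transfected cis-promoter reporter units. After 24 h dosing, reporter mRNA was quantified by RT-PCR and capillary electrophoresis, and values fitted bidirectionally versus DMSO.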

Experiment [6] in a line: ATG_FoxO_CIS: Attagene CIS-FACTORIAL HepG2 Assay for human Forkhead box O (FoxO) (AID 2282943). The note with it: HepG2 Attagene cis-reporter, FoxO element, mRNA; actives raise or lower the signal. The gist of the method: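 HepG2, transient MRTU transfection (cis element, endogenous TFs). Dose 24 h. TriZol RNA → oligo(dT) RT → PCR → 6-FAM primer extension → HpaI cut → CE. Gain/loss vs DMSO.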

The nature of experiment [7]: ATG_GATA_CIS: Attagene CIS-FACTORIAL HepG2 Assay for human GATA Binding Protein (AID 2282944). The note with it: HepG2 GATA cis-element reporter, Attagene multiplex mRNA; actives raise or lower the signal. The gist of the method:
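Read-out: fluorescent reporter mRNA fragments resolved by capillary electrophoresis after RT-PCR. Human liver HepG2 cells carried transiently transfected cis-regulated reporter constructs; chemicals incubated 24 h; gain or loss of signal fitted relative to DMSO.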

Experiment [8] in a line: ATG_GLI_CIS: Attagene CIS-FACTORIAL HepG2 Assay for human Zinc Finger Protein GLI1 (AID 2282945). The note with it: HepG2, Attagene cis-factorial reporter mRNA, GLI element; actives raise or lower the signal. The method, boiled down: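 Bidirectional curve fits relative to DMSO, using reporter mRNA levels from RT-PCR plus capillary electrophoresis. Cells were HepG2 transiently carrying cis-regulated reporter constructs, harvested 24 h after dosing.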

Experiment [9] is described as follows: ATG_GRE_CIS: Attagene CIS-FACTORIAL HepG2 Assay for human Glucocorticoid Response Elements (GRE) (AID 2282947). The settings on record: HepG2 GRE cis-reporter, Attagene multiplex mRNA; actives raise or lower the signal. The gist of the method: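 Multiplexed cis-reporter mRNA induction, HepG2, 24 h post-dose. RT-PCR, FAM-labelled, HpaI-digested amplicons by CE. Bidirectional fit vs DMSO.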

Experiment [10] can be described thus: ATG_ISRE_CIS: Attagene CIS-FACTORIAL HepG2 Assay for human Interferon Regulatory Factor 1 (IRF1) binding to an Interferon-Stimulated Response Element (ISRE) (AID 2282948). The settings on record: HepG2 ISRE cis-reporter (Attagene), mRNA transcription readout; actives raise or lower the signal. The gist of the method: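 Read-out: fluorescent RT-PCR products resolved by capillary electrophoresis, reporting endogenous transcription factor activity via ISRE-driven reporter mRNA in transfected HepG2 cells dosed for 24 h; gain or loss fitted relative to DMSO.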

Experiment [11] is described as follows: ATG_M_32_CIS: Attagene CIS-FACTORIAL HepG2 Assay for M32 Transcription Factor (Internal Marker) (AID 2282949).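 Note: background control marker of the multiplexed CIS panel rather than a real target.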 The settings on record: HepG2 Attagene cis-factorial M32 reporter, mRNA; actives raise or lower the signal. The method, boiled down:
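Using DMSO as baseline, bidirectional curve fits were applied to reporter mRNA signals. These came from transiently transfected HepG2 cells exposed for 24 h, with RNA analysed by RT-PCR, FAM primer extension, HpaI digestion and CE.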

Experiment [12] is described as follows: ATG_M_06_CIS: Attagene CIS-FACTORIAL HepG2 Assay for M06 Transcription Factor (Internal Marker) (AID 2282950). The note with it: HepG2 Attagene CIS-FACTORIAL M06 internal marker reporter; actives raise or lower the signal. The gist of the method:
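Terse: HepG2, transient MRTU transfection (FuGene 6), 24 h dosing; total RNA, oligo(dT) RT, PCR, FAM label, HpaI cut, capillary electrophoresis; bidirectional fit vs DMSO baseline; background-control endpoint.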

Experiment [13] addresses Hypoxia-inducible factor 1-alpha (Homo sapiens) (UniProt Q16665). The experiment is described as follows: ATG_HIF1a_CIS: Attagene CIS-FACTORIAL HepG2 Assay for human Hypoxia Inducible Factor 1 (HIF1A) (AID 2282951). The settings on record: HepG2 Attagene cis-factorial HIF1a reporter transcription; actives raise or lower the signal. The gist of the method:
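Measures endogenous transcription-factor activity through cis-regulated reporter mRNA in HepG2. Cells dosed 24 h; transcripts quantified by RT-PCR with 6-FAM-labelled products separated by capillary electrophoresis; DMSO serves as negative control.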

Experiment [14] has as its target Hepatocyte nuclear factor 6 (Homo sapiens) (UniProt Q9UBC0). The experiment can be described thus: ATG_HNF6_CIS: Attagene CIS-FACTORIAL HepG2 Assay for human Hepatocyte Nuclear Factor 6 (HNF6) (AID 2282952). The settings on record: HepG2 Attagene cis-factorial HNF6 reporter transcription; actives raise or lower the signal. The gist of the method: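 Endogenous transcription factor activity in human HepG2 liver cells was captured through cis-regulated reporter constructs. After 24 h treatment, reporter mRNA was measured by RT-PCR with capillary electrophoresis, and activity was fitted in both directions relative to DMSO.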

In experiment [15] the target is Heat shock factor protein 1 (Homo sapiens) (UniProt Q00613). The experiment can be described thus: ATG_HSE_CIS: Attagene CIS-FACTORIAL HepG2 Assay for human Heat Shock Transcription Factor 1 (HSE) (AID 2282953). The settings on record: HepG2 HSE cis-reporter, Attagene RNA transcription; actives raise or lower the signal. The gist of the method: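 Read-out: fluorescence of reporter-specific RT-PCR fragments separated by capillary electrophoresis. HepG2 carrying transfected cis-element reporter units; 24 h dosing; activity fitted in both directions relative to DMSO baseline.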

Experiment [16] can be described thus: ATG_MRE_CIS: Attagene CIS-FACTORIAL HepG2 Assay for human Metal Responsive Element (MRE) (AID 2282954). The note with it: HepG2 MRE cis-reporter transcription, Attagene multiplex; actives raise or lower the signal. The method, boiled down:
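Multiplexed cis-reporter assay in human HepG2 liver cells, 24 h incubation with test chemical. Reporter transcripts measured by RT-PCR and capillary electrophoresis; values from bidirectional curve fitting versus DMSO.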

A short description of experiment [17]: ATG_PBREM_CIS: Attagene CIS-FACTORIAL HepG2 Assay for human Phenobarbital-responsive Enhancer Module (PBREM) (AID 2282955). The settings on record: HepG2 PBREM cis-reporter, Attagene multiplexed transcription; actives raise or lower the signal. The gist of the method: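 Fluorescence of labelled reporter cDNA fragments, resolved by capillary electrophoresis, gives mRNA induction in transfected HepG2 cells treated for 24 h; DMSO serves as negative control and baseline.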

In experiment [18] the target is Bile acid receptor (Homo sapiens) (UniProt Q96RI1). The experiment is described as follows: ATG_IR1_CIS: Attagene CIS-FACTORIAL HepG2 Assay for human Nuclear Receptor Subfamily 1 Group H Member 4 (NR1H4), IR1 submotif (AID 2282946). The note with it: IR1 reporter transcription, actives raise or lower the signal. The gist of the method:
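HepG2 cells transiently transfected with multiplexed cis-element reporter units read endogenous transcription factor activity. After 24 h compound exposure, reporter mRNA was quantified by RT-PCR, fluorescent labelling, HpaI digestion and capillary electrophoresis; bidirectional fitting versus DMSO baseline.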

Experiment [19] is described as follows: ATG_ERE_CIS: Attagene CIS-FACTORIAL HepG2 Assay for Estrogen Response Element (ERE) (AID 2282940). The settings on record: HepG2 ERE cis-reporter, Attagene RNA transcript; actives raise or lower the signal. The method, boiled down:
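Readout: reporter mRNA induction by RT-PCR, FAM-labelled primer extension, HpaI digestion and capillary electrophoresis, 24 h after dosing transfected HepG2 cells. Endogenous transcription factors act on cis-element-regulated reporters. Gain or loss fitted against DMSO.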

Activity calls are given as the source filed them. Rule for the calls: active = hit-call score of the fitted dose curve at least 0.9, where 1 is the maximum; inactive = score below 0.9.

Chain of Heat shock factor protein 1 (Homo sapiens) (Q00613 whole entry, looked up, the tested form may be a part): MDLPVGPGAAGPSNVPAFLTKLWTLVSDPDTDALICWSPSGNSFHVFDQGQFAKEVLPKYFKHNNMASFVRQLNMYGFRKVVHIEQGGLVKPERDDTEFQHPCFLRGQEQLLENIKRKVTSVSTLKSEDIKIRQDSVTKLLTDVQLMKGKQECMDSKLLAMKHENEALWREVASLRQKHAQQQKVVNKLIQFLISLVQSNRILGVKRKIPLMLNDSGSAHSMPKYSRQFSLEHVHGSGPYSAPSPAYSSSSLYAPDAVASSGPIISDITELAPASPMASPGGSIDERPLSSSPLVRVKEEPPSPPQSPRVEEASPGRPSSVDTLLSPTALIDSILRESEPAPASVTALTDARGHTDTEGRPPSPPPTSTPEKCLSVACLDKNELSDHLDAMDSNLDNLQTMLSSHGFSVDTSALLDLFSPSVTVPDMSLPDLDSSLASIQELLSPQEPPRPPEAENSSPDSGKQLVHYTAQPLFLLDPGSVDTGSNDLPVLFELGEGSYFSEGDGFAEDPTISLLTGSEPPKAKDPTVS
Chain of Hepatocyte nuclear factor 6 (Homo sapiens) (Q9UBC0 whole entry, looked up): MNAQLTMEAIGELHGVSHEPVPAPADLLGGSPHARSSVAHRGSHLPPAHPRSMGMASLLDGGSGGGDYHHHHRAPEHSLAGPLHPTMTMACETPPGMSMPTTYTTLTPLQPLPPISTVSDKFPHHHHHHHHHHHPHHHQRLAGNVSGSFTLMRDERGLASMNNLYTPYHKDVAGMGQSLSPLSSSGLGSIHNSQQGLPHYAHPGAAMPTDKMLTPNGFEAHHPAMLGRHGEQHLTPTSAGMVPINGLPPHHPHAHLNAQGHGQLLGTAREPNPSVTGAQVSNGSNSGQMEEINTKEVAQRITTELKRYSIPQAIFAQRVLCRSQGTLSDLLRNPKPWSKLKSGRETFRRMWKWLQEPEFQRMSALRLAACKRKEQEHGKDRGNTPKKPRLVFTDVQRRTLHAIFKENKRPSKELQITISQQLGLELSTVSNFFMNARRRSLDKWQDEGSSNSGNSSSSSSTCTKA
Chain of Bile acid receptor (Homo sapiens) (Q96RI1 whole entry, looked up): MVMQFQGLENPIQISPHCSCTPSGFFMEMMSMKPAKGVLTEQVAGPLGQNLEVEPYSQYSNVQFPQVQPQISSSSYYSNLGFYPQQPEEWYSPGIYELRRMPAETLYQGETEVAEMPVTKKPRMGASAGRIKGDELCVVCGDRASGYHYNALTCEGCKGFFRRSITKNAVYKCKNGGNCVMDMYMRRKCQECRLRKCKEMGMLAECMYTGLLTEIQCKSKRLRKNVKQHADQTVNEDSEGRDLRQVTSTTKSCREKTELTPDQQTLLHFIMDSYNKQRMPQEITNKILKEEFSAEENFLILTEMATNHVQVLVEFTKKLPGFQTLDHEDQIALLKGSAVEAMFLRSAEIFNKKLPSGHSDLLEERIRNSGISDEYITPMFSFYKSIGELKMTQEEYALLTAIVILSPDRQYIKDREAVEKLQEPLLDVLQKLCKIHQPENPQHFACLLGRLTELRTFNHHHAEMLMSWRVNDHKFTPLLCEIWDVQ
Chain of Hepatocyte nuclear factor 3-beta (Homo sapiens) (Q9Y261 whole entry, looked up): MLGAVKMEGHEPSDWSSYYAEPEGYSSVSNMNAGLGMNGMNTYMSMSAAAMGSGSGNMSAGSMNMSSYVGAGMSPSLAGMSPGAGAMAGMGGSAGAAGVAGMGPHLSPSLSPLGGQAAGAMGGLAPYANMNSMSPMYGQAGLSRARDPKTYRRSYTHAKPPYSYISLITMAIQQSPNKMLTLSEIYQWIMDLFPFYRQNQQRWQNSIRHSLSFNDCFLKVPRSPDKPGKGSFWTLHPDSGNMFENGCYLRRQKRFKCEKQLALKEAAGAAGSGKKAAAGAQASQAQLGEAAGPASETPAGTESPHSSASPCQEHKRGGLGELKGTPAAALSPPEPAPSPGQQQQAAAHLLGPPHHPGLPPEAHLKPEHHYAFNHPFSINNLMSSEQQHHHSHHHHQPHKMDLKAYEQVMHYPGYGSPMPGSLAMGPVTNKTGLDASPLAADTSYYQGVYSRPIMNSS
Chain of Hypoxia-inducible factor 1-alpha (Homo sapiens) (Q16665 whole entry, looked up): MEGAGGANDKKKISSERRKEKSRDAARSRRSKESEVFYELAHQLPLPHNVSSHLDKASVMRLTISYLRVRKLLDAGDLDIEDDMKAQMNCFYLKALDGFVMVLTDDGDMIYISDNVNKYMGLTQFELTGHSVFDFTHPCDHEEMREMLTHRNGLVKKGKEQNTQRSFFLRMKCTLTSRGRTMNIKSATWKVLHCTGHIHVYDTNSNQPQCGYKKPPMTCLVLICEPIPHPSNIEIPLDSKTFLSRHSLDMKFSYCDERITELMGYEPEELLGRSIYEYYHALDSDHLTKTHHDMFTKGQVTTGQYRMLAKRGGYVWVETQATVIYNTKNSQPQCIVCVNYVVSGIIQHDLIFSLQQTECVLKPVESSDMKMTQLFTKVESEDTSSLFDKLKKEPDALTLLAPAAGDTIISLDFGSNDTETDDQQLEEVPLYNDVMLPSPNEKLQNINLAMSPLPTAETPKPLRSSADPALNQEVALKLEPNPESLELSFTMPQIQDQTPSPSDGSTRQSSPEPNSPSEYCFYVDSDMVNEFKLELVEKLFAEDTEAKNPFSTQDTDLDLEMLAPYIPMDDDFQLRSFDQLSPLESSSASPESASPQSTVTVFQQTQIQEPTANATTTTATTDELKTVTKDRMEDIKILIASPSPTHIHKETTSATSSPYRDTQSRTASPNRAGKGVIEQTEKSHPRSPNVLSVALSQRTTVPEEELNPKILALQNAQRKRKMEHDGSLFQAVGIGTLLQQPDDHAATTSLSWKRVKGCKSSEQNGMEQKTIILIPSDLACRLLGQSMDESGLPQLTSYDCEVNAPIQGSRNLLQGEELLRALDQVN

Broadly, the AC50 is the concentration giving half of the maximal activity seen. `O=[N+]([O-])c1ccc(Nc2ccc(Nc3ccccc3)c(S(=O)(=O)O)c2)c([N+](=O)[O-])c1`: the compound was classed as inactive in experiment [1], in [3], in experiment [4], in experiment [5], in experiment [6] and in experiment [7]. The result in [8], in [9], in experiment [10], in [11], in experiment [12] and in experiment [13] was inactive. In addition, the outcome in experiment [14] and in [17] was inactive. For the same compound, the AC50 is 100 µM (active) in [2], 178 µM (active) in experiment [15] and 100 µM (active) in experiment [16].

With `O=C1NC(=O)c2ccccc21`, the compound was called inactive in [1], in experiment [2], in [3], in [5], in experiment [6] and in experiment [7]. For the same compound, the outcome in [8], in experiment [18], in experiment [10], in [11], in [12] and in experiment [14] was inactive. The outcome in experiment [15] and in experiment [16] was inactive.

Regarding `Clc1ccc2c(c1)C(N1CCNCC1)=Nc1ccccc1O2`, the compound was called inactive in experiment [1], in [3], in experiment [19], in experiment [4], in experiment [5] and in [6]. Moreover, the outcome in [7], in experiment [8], in experiment [9], in [10], in experiment [12] and in [13] was inactive. For the same compound, the compound was classed as inactive in experiment [14]. The AC50 in [2] is 26.6 µM (active); in [15], 52.1 µM (active); in [16] it was 34.2 µM (active).

On to `COC(=O)OC`, for which the call in experiment [1], in [2], in [3], in [4], in [5] and in [6] was inactive. The call in experiment [7], in experiment [9], in experiment [10], in [11], in experiment [12] and in experiment [13] was inactive. In addition, the result in experiment [14], in experiment [15] and in experiment [16] was inactive.

Turning to `CCCCCCOC(=O)CC`, the compound was classed as inactive in experiment [1], in [2], in experiment [3], in experiment [19], in experiment [4] and in [5]. Moreover, the compound was classed as inactive in experiment [6], in experiment [7], in [8], in experiment [18], in [10] and in [11]. Besides, the compound was classed as inactive in experiment [12], in experiment [14], in experiment [15], in [16] and in experiment [17].

For `COc1ccc(O)cc1`, the result in experiment [1], in experiment [2], in [3], in [4], in experiment [5] and in experiment [6] was inactive. Besides, the result in [8], in [9], in [10], in experiment [12], in experiment [13] and in experiment [14] was inactive. The compound was called inactive in experiment [15] and in [16].

On to `COc1cc(C)cc(O)c1`, for which the result in experiment [1], in experiment [2], in experiment [3], in experiment [4], in experiment [5] and in experiment [6] was inactive. Moreover, the result in experiment [7], in [8], in experiment [9], in experiment [10], in experiment [11] and in experiment [12] was inactive. Further, the compound was classed as inactive in [13], in experiment [14], in experiment [15], in experiment [16] and in experiment [17].

For the compound `OCC(CO)(CO)COCC(CO)(CO)CO`, the compound was classed as inactive in [1], in experiment [2], in [3], in experiment [19], in experiment [4] and in experiment [5]. Moreover, the compound was classed as inactive in [6], in [7], in experiment [8], in experiment [18], in [10] and in experiment [11]. The outcome in experiment [14], in experiment [15], in experiment [16] and in [17] was inactive.
